{
  "source": "PubChem BioAssay (EPA / NIEHS)",
  "note": "Records with an inconclusive call do not appear. Active and inactive are the calls of the source. The calls were made as follows: active = hit-call score of the fitted dose curve at least 0.9, where 1 is the maximum; inactive = score below 0.9.",
  "data": [
    {"read-out": "ABC Transporter (ABCB11), ABCB11 (gene 8647)", "experiment": "CLD_ABCB11_24hr: CellzDirect (CLD) Gene Expression Assay for ABC Transporter (ABCB11) at 24 hours (AID 2283674)", "experimental": "CLD_24hr is a cell-based, multiplexed-readout assay that uses hepatocyte, a human liver primary cell, with measurements taken at 24 hours after chemical dosing in a 96-well plate.CLD_ABCB11_24hr is one of 16 assay component(s) measured or calculated from the CLD_24hr assay. It is designed to make measurements of mRNA induction, a form of inducible reporter, as detected with chemiluminescence signals by Quantitative Nuclease Protection Assay (qNPA) technology.Data from the assay component CLD_ABCB11_24hr was analyzed at the endpoint, CLD_ABCB11_24hr, in the positive analysis fitting direction relative to DMSO as the negative control and baseline of activity. Using a type of inducible reporter, gain-of-signal activity can be used to understand changes in the reporter gene as they relate to the gene ABCB11. Furthermore, this assay endpoint can be referred to as a primary readout. To generalize the intended target to other relatable targets, this assay endpoint is annotated to the transporter intended target family, where subfamily is ABC transporter.\nHuman hepatocyte cultures were treated daily for two consecutive days with fresh dosing solutions containing appropriate concentrations of the 320 ToxCast chemicals (chemical identities were blinded to CellzDirect and other ToxCast collaborators), vehicle control (0.2% DMSO), and positive control inducers as summarized in Table 1. Due to the large number of treatment groups and chemicals examined, the ToxCast chemicals were divided into two groups (spanning two independent cultures of hepatocytes from separate donor preparations (Hu778: ToxCast plates 1 and 2; Hu776: ToxCast plates 3 and 4). Each preparation of human hepatocyte cultures was treated with respective vehicle control, medium only control, set of six positive controls/reference chemicals for the five hepatic receptor pathways, and a subset of eight of the ToxCast chemicals (indoxacarb, pyrithiobac-sodium, norflurazon, cyhalofop-butyl, methomyl, thiram, acetochlor, and propiconazole). These replicate data, coupled with internal replicates designed within the blinded ToxCast chemical library, provided additional data to evaluate interindividual differences between hepatocyte preparations and their potential impact on chemical profiles.Cell morphology and integrity were evaluated using phase-contrast microscopy as an indicator of hepatocyte cell health (Tyson & Green, 1987). Cultures for each treatment group (i.e., media, vehicle [0.2% DMSO], positive control inducers [multiple concentrations], and the ToxCast chemicals [multiple concentrations]) were observed and cell morphology was assessed relative to vehicle control cultures at each harvest time point (0, 6, 24, or 48 h). […] Images were evaluated at the conclusion of the study to assess changes in cell integrity and account for the effects of chemical exposure on uncharacteristic changes in concentration-dependent gene expression profiles. The results from these determinations of apparent cytotoxicity were annotated (yes/no) alongside the corresponding qNPA data for reference.At the conclusion of each treatment period, hepatocyte cultures (96-well) were washed with 1 volume of HBSS, lysed by addition of 25 ul ArrayPlate lysis buffer (HTG, Tucson, AZ), and 70 ul/well of Denaturation Oil, denatured by incubation at 95C for 10 min, and frozen at approximately -70C until analysis by nuclease protection assay (qNPA) (Roberts et al., 2007). For qNPA analysis, cell lysates were thawed at 50C for approximately 30 min, qNPA probes were added, and samples were incubated at 95C for 10 min to begin the detection process by denaturing the target RNA, dissociating the duplexes and secondary structure hybridization. At the conclusion of the hybridization period, S1 nuclease reagent was added to each sample to digest all nonprotected nucleotides at 50C for 60-90 min. […]", "values": [
      {"smiles": "CCC(O)=C1C(=O)CC(C(=O)O)CC1=O", "note": "(stereo not drawn)", "outcome": "inactive"},
      {"smiles": "COC(=O)c1ccccc1C(=O)O", "outcome": "inactive"},
      {"smiles": "CCOC(=O)[C@H](C)Oc1ccc(Oc2nc3ccc(Cl)cc3o2)cc1", "outcome": "inactive"},
      {"smiles": "COCCO", "outcome": "inactive"},
      {"smiles": "CCOC(=O)C(C)Oc1ccc(Oc2cnc3cc(Cl)ccc3n2)cc1", "note": "(stereo not drawn)", "outcome": "inactive"},
      {"smiles": "CCC(C)OC(=O)N1CCCCC1CCO", "note": "(stereo not drawn)", "outcome": "inactive"},
      {"smiles": "c1ccc(Nc2ccccc2)cc1", "outcome": "inactive"},
      {"smiles": "COC(=O)c1ccc(I)cc1S(=O)(=O)NC(=O)Nc1nc(C)nc(OC)n1", "outcome": "inactive"},
      {"smiles": "CC(C)(c1ccc(O)cc1)c1ccc(O)cc1", "outcome": "inactive"},
      {"smiles": "COC(=O)c1ccc(CNS(C)(=O)=O)cc1S(=O)(=O)NC(=O)Nc1nc(OC)cc(OC)n1", "outcome": "inactive"},
      {"smiles": "CCCOC(=O)c1ccc(C(=O)OCCC)nc1", "outcome": "inactive"},
      {"smiles": "CCNc1nc(N)nc(Cl)n1", "outcome": "inactive"},
      {"smiles": "N#CSCSc1nc2ccccc2s1", "outcome": "inactive"},
      {"smiles": "Cc1nn(C)c(Oc2ccccc2)c1C=NOCc1ccc(C(=O)OC(C)(C)C)cc1", "AC50": "36.8 µM (active)"},
      {"smiles": "C#CCOC(=O)[C@@H](C)Oc1ccc(Oc2ncc(Cl)cc2F)cc1", "outcome": "inactive"},
      {"smiles": "OB(O)O", "outcome": "inactive"},
      {"smiles": "Oc1ccc(C(c2ccc(O)cc2)C(Cl)(Cl)Cl)cc1", "outcome": "inactive"},
      {"smiles": "CCCN(CCC)C(=O)SCC", "outcome": "inactive"}
    ]}
  ]
}
